The source of these data is paper PMC5540273 (PLoS ONE, 2017).

The structures appear in SMILES notation.

Some test systems named below: BMX; BRAF; BRSK1; BRSK2; BTK; BUB1; CAMK1B; CAMK1D; CAMK1G.
Common to all, as to details: concentration: 1 μM, replicates: in singlicate; n = 1
The next test has as its system T1, BRK.
T1 construct: gene PTK6
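Also: KINOMEscan kinase panel screen.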

For the compound `Fc1cc(Cl)ccc1Nc1ccnc2cc(-c3ccc(CN4CCSCC4)o3)ccc12` [GW560106], the “%Inh” value in the test on BMX was found to be 20%; in the test with BRAF, 2%; with BRK, 92.3%; in the test on BRSK1, 0%; with BRSK2, 0%; with BTK, 37%. Also, the “%Inh” value with BUB1 is reported as 38%; with CAMK1B, 10%; in the test on CAMK1D it was 11%; with CAMK1G it was 0%.

For `COc1cccc(CC(=O)N2CCc3cc(-c4cn(C)c5ncnc(N)c45)ccc32)c1` [GSK2608899], the “%Inh” value is 0% with BMX; 6% with BRAF; 53% in the test with BRK; 8% with BRSK1; 0% with BRSK2; 0% in the test with BTK. Also, the “%Inh” value is recorded as 0% with BUB1, 43% with CAMK1B, 19% in the test on CAMK1D and 20% in the test with CAMK1G.

As to `CCNC(=O)/C=C/c1n[nH]c2cc(Sc3ccccc3C(=O)NC)ccc12`, the “%Inh” value was found to be 18% with BMX; 11% with BRAF; 15% in the test on BRK; 38% in the test with BRSK1; 24% in the test on BRSK2; 0% in the test on BTK. Moreover, the “%Inh” value with BUB1 came out at 48%; with CAMK1B, 9%; in the test on CAMK1D, 22%; in the test with CAMK1G, 20%.

As for `Cc1ccc(O)cc1Nc1ccnc2ccc(C(C)(C)C)cc12` [GW856805], the “%Inh” value with BMX is recorded as 19%; with BRAF it was 63%; with BRK, 91.4%; in the test on BRSK1 it was 5%; in the test on BRSK2, 20%; in the test on BTK it was 0%. For the same compound, the “%Inh” value in the test on BUB1 amounted to 30%; in the test on CAMK1B, 29%; in the test on CAMK1D, 28%; in the test on CAMK1G, 0%.

With `COc1ccc(C)c(Nc2ccnc(Nc3ccc(-c4cnc[nH]4)cc3)n2)c1.Cl` [GW784041], the “%Inh” value is recorded as 46% with BMX; 0% in the test with BRAF; 20% with BRK; 8% with BRSK1; 9% in the test with BRSK2; 0% with BTK. For the same compound, the “%Inh” value was 0% in the test with BUB1, 0% with CAMK1B, 25% in the test on CAMK1D and 8% in the test on CAMK1G.

Regarding `Cl.N#CCc1ccc(Nc2nccc(Nc3ccc(Oc4ccccc4)cc3)n2)cc1` [GW639905], the “%Inh” value is listed as 34% with BMX; 0% with BRAF; 60% with BRK; 0% in the test on BRSK1; 0% in the test on BRSK2; 0% with BTK. In addition, the “%Inh” value came to 0% in the test on BUB1, 31% with CAMK1B, 0% in the test with CAMK1D and 0% in the test with CAMK1G.

For `N#CC1(c2cccc(C(=O)Nc3cccc(Oc4ccc5nc(NC(=O)C6CC6)sc5n4)c3)c2)CC1`, the “%Inh” value with BMX was 0%; in the test on BRAF it was 99.9%; in the test with BRK, 18%; in the test on BRSK1, 13%; in the test with BRSK2, 0%; in the test on BTK, 6%. In addition, the “%Inh” value in the test on BUB1 is given as 0%; in the test on CAMK1B it was 0%; with CAMK1D, 2%; in the test on CAMK1G it was 0%.

Regarding `O=C(Nc1n[nH]c2nc(-c3ccccc3O)ccc12)C1CC1` [SB-711880], the “%Inh” value is on record as 0% with BMX; 0% with BRAF; 0% with BRK; 38% with BRSK1; 19% with BRSK2; 0% in the test with BTK. Also, the “%Inh” value stood at 2% with BUB1, 9% in the test on CAMK1B, 4% with CAMK1D and 0% in the test on CAMK1G.

Consider `COc1cc(Nc2nccc(N3CCC(NS(=O)(=O)c4ccc(NC(C)=O)cc4)CC3)n2)cc(OC)c1OC` [GSK1379825], for which the “%Inh” value in the test on BMX is recorded as 32%; in the test on BRAF, 14%; with BRK it was 40%; in the test on BRSK1, 0%; with BRSK2, 1%; in the test on BTK, 0%. For the same compound, the “%Inh” value in the test on BUB1 came out at 48%; with CAMK1B, 35%; in the test with CAMK1D it was 15%; with CAMK1G, 5%.
